Measured values as given in ChEMBL document CHEMBL2218924, “A broad activity screen in support of a chemogenomic map for kinase signalling research and drug discovery” (Biochem J, 2013).

Assays:
[1] = molecular target: T1, Serine/threonine-protein kinase 17A (Homo sapiens) (UniProt Q9UEE5); conditions: at 10 µM
T1 sequence (whole entry): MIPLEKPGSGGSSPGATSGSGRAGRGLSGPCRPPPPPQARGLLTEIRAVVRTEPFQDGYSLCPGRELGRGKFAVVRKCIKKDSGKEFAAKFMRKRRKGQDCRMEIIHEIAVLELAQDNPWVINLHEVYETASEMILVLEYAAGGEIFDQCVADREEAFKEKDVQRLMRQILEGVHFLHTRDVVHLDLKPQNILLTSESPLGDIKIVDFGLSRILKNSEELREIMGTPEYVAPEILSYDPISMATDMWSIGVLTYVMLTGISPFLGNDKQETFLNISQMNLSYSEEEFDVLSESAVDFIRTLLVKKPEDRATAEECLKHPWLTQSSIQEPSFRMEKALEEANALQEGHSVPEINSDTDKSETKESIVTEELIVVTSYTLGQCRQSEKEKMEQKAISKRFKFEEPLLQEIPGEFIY

[2] = molecular target: T2, Dual specificity tyrosine-phosphorylation-regulated kinase 2 (Homo sapiens) (UniProt Q92630); conditions: at 1 µM
T2 sequence (whole entry): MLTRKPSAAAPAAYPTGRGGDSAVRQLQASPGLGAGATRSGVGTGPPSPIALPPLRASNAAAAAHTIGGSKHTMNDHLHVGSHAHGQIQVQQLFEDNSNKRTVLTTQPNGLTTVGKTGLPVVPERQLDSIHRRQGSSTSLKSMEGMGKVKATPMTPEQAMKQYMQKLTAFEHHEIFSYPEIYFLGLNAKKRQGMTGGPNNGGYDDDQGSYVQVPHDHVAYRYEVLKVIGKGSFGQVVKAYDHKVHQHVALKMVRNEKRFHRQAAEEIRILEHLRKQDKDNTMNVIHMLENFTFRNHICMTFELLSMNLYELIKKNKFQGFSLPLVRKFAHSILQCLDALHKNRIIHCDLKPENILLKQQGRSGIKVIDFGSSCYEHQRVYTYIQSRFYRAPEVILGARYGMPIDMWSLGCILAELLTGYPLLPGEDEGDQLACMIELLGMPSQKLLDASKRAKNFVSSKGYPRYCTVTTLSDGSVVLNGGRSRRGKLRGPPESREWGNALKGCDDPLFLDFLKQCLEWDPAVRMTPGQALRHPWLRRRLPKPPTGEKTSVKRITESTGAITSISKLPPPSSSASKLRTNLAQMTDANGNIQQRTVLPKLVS

[3] = molecular target: T2, Dual specificity tyrosine-phosphorylation-regulated kinase 2 (Homo sapiens); conditions: at 10 µM
[4] = molecular target: T3, Ephrin type-A receptor 1 (Homo sapiens) (UniProt P21709); conditions: at 1 µM
T3 sequence (whole entry): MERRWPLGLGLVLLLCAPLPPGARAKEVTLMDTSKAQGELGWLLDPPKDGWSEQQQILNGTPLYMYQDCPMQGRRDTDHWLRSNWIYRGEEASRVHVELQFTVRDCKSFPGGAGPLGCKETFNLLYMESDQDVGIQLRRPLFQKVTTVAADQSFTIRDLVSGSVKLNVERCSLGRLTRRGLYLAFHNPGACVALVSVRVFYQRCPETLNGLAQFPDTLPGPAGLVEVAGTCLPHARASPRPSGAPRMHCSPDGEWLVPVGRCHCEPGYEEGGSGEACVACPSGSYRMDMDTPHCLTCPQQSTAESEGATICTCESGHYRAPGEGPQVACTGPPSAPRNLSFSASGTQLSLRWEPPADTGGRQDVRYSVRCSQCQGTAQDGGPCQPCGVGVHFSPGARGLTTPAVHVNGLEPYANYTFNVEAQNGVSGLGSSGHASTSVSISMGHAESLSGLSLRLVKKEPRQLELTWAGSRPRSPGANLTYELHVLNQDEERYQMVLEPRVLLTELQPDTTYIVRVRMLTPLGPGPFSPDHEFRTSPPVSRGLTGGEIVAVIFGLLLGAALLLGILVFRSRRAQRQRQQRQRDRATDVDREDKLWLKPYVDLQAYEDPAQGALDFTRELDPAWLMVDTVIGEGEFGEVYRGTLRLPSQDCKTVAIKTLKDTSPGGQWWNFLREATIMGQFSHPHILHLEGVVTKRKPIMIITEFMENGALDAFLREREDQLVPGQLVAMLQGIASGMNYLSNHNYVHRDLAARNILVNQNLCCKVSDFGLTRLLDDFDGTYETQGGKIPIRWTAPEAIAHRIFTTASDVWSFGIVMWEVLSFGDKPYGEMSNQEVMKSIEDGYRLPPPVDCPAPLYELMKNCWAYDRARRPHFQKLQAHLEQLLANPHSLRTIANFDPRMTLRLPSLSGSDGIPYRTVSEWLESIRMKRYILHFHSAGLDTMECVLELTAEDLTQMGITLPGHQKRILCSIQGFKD

[5] = molecular target: T3, Ephrin type-A receptor 1 (Homo sapiens); conditions: at 10 µM
[6] = molecular target: Ephrin type-A receptor 2 (Homo sapiens) (UniProt P29317); conditions: at 1 µM
[7] = molecular target: Ephrin type-A receptor 2 (Homo sapiens) (UniProt P29317); conditions: at 10 µM
[8] = molecular target: T4, Ephrin type-A receptor 3 (Homo sapiens) (UniProt P29320); conditions: at 1 µM
T4 sequence (whole entry): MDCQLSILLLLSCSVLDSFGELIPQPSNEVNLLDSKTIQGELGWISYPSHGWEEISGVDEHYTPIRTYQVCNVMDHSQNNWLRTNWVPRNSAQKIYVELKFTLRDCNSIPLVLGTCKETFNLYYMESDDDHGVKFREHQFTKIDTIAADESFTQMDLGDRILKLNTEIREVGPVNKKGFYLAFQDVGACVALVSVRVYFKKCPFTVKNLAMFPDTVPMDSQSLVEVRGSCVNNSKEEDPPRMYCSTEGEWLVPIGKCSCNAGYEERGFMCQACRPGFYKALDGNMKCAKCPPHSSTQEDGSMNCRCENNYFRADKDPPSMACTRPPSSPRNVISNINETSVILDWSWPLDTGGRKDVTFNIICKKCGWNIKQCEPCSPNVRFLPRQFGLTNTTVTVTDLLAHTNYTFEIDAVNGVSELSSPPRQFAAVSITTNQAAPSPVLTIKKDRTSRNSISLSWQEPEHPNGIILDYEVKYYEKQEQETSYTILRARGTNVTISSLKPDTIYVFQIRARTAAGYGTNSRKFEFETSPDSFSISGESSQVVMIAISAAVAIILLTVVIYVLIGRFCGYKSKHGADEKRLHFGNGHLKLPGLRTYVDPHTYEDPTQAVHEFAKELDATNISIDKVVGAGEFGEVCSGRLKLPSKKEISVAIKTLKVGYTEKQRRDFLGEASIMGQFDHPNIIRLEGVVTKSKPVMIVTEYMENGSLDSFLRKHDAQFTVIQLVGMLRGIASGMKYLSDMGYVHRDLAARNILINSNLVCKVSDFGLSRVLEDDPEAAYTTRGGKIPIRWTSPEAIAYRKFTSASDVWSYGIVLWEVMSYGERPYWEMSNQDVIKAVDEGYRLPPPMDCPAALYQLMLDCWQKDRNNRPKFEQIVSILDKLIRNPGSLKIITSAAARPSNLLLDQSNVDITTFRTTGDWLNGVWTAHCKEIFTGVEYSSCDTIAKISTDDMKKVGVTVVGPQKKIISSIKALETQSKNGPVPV

[9] = molecular target: T4, Ephrin type-A receptor 3 (Homo sapiens); conditions: at 10 µM
[10] = molecular target: Ephrin type-A receptor 4 (Homo sapiens) (UniProt P54764); conditions: at 1 µM
[11] = molecular target: Ephrin type-A receptor 4 (Homo sapiens) (UniProt P54764); conditions: at 10 µM
[12] = molecular target: Ephrin type-A receptor 5 (Homo sapiens) (UniProt P54756); conditions: at 1 µM
[13] = molecular target: Ephrin type-A receptor 5 (Homo sapiens) (UniProt P54756); conditions: at 10 µM
[14] = molecular target: Ephrin type-A receptor 7 (Homo sapiens) (UniProt Q15375); conditions: at 1 µM
[15] = molecular target: Ephrin type-A receptor 7 (Homo sapiens) (UniProt Q15375); conditions: at 10 µM
[16] = molecular target: T5, Ephrin type-A receptor 8 (Homo sapiens) (UniProt P29322); conditions: at 1 µM
T5 sequence (whole entry): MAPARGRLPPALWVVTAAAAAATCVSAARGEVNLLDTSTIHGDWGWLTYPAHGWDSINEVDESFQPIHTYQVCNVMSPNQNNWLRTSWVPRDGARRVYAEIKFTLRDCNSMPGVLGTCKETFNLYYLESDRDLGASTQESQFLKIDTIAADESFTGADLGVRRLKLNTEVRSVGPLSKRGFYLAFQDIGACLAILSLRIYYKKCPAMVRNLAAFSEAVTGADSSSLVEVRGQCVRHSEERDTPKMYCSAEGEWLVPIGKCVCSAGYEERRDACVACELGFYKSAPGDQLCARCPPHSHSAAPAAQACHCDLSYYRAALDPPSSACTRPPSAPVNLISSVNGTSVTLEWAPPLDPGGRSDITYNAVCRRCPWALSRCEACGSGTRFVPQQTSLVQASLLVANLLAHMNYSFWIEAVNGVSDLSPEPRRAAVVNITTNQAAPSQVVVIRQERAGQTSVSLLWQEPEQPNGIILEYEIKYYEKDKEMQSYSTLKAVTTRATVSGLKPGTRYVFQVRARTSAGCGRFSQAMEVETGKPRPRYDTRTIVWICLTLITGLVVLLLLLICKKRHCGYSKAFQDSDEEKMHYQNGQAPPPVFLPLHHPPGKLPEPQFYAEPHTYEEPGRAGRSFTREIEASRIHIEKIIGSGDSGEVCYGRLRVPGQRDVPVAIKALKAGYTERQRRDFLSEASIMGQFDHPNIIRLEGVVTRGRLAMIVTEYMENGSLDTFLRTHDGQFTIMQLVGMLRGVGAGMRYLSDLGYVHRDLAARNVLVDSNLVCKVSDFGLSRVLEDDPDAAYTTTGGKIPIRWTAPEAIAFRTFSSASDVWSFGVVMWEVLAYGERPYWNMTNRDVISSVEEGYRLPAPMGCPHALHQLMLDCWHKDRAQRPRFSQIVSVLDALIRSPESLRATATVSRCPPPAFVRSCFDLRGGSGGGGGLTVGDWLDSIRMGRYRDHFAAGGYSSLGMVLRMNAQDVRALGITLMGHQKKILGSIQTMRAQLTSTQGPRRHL

[17] = molecular target: T5, Ephrin type-A receptor 8 (Homo sapiens); conditions: at 10 µM
[18] = molecular target: T6, Ephrin type-B receptor 1 (Homo sapiens) (UniProt P54762); conditions: at 1 µM
T6 sequence (whole entry): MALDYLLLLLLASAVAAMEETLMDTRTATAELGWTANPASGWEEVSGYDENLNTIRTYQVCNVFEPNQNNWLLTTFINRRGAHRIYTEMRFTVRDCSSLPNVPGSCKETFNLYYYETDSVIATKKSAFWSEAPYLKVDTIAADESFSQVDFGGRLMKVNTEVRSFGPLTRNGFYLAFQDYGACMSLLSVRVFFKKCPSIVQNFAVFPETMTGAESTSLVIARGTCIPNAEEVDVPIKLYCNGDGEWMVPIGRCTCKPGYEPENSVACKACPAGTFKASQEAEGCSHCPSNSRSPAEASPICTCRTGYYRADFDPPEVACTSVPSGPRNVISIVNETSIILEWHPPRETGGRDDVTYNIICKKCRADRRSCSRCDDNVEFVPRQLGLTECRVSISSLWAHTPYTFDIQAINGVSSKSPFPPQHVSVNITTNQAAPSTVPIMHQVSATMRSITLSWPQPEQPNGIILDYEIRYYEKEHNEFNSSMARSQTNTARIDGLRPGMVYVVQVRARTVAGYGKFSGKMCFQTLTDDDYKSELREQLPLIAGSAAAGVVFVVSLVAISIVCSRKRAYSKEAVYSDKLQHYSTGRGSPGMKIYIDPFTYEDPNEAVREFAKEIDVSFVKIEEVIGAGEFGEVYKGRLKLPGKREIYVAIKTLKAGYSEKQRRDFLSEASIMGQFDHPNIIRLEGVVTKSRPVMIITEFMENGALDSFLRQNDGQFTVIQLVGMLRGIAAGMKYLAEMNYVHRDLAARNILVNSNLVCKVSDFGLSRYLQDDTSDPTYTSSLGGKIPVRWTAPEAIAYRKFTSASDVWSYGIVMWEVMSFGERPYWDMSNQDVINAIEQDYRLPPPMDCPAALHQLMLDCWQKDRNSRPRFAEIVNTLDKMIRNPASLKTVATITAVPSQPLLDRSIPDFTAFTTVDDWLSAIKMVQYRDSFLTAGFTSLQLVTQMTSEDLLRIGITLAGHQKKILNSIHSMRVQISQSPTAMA

Chain of Ephrin type-A receptor 4 (Homo sapiens) (P54764 whole entry): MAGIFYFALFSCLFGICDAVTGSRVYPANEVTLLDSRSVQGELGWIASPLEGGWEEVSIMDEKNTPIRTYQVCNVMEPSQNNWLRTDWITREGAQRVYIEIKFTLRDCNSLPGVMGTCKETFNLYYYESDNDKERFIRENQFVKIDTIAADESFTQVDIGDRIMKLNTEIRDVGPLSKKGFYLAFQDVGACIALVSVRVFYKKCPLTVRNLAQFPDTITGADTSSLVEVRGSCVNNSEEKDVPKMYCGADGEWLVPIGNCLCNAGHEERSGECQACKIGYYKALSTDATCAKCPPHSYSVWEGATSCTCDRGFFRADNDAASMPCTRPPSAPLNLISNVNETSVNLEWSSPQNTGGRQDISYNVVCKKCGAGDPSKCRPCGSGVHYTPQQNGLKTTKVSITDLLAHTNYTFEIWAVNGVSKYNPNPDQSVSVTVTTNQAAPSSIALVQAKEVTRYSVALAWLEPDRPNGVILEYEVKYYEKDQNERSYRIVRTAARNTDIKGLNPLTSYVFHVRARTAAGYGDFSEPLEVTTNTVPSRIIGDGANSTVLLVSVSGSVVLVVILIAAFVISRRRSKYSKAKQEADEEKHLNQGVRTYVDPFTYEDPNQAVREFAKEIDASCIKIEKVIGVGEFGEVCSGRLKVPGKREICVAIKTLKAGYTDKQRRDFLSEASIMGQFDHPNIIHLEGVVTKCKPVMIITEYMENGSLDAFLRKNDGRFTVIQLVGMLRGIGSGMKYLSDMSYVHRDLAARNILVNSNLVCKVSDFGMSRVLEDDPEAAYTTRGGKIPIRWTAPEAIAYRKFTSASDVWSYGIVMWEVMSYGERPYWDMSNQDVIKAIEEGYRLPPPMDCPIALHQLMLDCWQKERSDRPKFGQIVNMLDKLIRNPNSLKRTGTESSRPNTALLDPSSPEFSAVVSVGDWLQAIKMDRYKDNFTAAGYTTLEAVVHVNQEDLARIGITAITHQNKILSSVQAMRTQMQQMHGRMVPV
Chain of Ephrin type-A receptor 7 (Homo sapiens) (Q15375 28-998 limits assumed): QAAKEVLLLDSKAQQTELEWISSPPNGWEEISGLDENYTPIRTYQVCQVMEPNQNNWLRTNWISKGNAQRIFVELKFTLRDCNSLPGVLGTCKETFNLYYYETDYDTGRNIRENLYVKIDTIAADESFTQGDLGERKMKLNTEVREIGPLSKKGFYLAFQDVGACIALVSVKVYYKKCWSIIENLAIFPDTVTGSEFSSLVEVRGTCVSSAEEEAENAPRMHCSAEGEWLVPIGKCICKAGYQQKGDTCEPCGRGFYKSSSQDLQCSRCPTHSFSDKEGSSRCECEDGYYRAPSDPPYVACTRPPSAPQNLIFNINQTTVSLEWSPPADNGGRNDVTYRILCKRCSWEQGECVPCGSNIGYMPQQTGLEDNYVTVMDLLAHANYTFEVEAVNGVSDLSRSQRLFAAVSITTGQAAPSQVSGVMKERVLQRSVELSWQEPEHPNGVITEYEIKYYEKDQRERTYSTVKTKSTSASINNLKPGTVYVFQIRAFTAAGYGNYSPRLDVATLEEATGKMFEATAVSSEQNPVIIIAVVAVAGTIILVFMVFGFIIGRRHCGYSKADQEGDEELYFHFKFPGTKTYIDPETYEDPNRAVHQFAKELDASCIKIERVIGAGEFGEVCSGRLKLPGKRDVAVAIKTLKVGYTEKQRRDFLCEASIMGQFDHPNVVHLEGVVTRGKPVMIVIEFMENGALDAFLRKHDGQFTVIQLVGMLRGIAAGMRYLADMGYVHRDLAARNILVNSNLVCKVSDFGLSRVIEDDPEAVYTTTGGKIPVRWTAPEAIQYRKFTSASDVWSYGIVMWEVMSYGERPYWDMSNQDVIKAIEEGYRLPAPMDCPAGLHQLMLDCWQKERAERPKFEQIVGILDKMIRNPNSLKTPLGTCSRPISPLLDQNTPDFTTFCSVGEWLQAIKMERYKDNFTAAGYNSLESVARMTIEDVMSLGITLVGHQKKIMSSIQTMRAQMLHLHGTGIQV
Chain of Ephrin type-A receptor 2 (Homo sapiens) (P29317 whole entry): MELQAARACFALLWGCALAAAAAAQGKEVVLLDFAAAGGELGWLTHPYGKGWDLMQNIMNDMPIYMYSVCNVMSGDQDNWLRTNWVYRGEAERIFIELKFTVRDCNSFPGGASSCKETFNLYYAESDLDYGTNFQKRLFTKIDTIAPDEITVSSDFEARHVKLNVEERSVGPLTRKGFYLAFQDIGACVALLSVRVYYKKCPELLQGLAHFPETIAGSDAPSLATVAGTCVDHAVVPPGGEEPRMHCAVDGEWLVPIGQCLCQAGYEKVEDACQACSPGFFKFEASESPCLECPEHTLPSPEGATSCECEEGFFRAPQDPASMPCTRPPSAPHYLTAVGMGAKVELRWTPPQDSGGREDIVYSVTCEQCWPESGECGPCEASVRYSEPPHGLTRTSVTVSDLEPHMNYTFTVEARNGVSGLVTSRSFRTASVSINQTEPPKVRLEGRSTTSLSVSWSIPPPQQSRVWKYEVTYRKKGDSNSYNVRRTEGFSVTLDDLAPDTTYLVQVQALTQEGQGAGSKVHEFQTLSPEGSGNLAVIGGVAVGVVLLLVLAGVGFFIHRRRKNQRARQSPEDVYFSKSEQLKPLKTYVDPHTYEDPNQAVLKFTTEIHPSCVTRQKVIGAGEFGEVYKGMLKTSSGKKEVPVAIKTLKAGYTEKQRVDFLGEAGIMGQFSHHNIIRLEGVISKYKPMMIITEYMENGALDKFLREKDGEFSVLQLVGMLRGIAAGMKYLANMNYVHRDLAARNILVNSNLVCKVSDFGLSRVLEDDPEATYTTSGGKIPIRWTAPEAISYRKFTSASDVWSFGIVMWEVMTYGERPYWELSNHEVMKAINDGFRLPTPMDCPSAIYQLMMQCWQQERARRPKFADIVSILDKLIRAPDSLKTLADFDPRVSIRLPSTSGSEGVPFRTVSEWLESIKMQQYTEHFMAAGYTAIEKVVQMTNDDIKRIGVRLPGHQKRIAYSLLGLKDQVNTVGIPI
Chain of Ephrin type-A receptor 5 (Homo sapiens) (P54756 whole entry): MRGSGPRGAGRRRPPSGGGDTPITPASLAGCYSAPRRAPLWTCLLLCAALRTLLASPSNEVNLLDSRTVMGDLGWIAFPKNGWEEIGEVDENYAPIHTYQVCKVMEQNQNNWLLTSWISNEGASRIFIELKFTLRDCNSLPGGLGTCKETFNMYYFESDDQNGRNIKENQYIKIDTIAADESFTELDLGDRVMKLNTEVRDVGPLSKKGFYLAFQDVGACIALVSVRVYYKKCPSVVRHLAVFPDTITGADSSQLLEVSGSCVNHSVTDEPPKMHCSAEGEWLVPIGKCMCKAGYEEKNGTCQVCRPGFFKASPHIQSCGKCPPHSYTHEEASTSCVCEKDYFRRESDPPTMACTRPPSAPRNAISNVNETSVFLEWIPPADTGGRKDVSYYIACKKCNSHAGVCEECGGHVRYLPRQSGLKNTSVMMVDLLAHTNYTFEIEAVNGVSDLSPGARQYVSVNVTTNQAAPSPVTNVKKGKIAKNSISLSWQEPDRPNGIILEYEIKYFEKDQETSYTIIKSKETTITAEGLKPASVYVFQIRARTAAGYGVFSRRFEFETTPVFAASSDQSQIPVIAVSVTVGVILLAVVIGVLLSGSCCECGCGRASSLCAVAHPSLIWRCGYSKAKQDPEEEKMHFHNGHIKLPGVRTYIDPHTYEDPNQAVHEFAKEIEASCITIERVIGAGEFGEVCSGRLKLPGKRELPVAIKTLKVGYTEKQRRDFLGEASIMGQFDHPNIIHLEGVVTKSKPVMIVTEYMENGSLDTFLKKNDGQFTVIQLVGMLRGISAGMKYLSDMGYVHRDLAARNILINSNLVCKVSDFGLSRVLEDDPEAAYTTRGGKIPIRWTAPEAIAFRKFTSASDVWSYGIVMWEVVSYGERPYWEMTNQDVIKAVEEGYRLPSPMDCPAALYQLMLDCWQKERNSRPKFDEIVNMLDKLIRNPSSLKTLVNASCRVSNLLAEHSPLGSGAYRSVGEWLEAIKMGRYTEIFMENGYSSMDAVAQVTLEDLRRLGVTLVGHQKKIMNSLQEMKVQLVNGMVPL

Compound	residual activity [1] [%]	residual activity [2] [%]	residual activity [3] [%]	residual activity [4] [%]	residual activity [5] [%]	residual activity [6] [%]	residual activity [7] [%]	residual activity [8] [%]	residual activity [9] [%]	residual activity [10] [%]	residual activity [11] [%]	residual activity [12] [%]	residual activity [13] [%]	residual activity [14] [%]	residual activity [15] [%]	residual activity [16] [%]	residual activity [17] [%]	residual activity [18] [%]
Cc1ccc(NC2=CC(=O)c3sc(C)nc3C2=O)cc1	81	85	100	95	91	95	102	92	97	101	112	110	100	90	83	89	96	81
COc1cc2ncnc(Nc3ccc(NC(=O)c4ccccc4)cc3)c2cc1OC	78	98	98	107	106	–	–	–	102	109	102	104	97	92	66	103	103	97
Ic1cccc(CSc2nnc(-c3ccncc3)o2)c1	3	87	60	95	88	90	91	96	83	104	103	106	99	88	81	89	87	95
N#Cc1cnc2cnc(NCc3cccnc3)cc2c1Nc1ccc(F)c(Cl)c1	32	–	–	95	79	96	87	96	72	103	76	56	46	–	–	–	–	100
